# From PubChem BioAssay
# D3 antag: D3 dopamine receptor (human) antagonism; P35462; D3R cells, DiscoveRx beta-arrestin luminescence, antagonist mode; stronger effect = lower value; max response, negative = inhibition, %; actives 2.5% (n = 360,000); in the data active means max response below about -50%; inconclusive means no clear call, values can overlap the other calls; further: on the % scale 0 is the no-effect control and ±100 the full control effect
# Target sequence (P35462 whole entry, looked up): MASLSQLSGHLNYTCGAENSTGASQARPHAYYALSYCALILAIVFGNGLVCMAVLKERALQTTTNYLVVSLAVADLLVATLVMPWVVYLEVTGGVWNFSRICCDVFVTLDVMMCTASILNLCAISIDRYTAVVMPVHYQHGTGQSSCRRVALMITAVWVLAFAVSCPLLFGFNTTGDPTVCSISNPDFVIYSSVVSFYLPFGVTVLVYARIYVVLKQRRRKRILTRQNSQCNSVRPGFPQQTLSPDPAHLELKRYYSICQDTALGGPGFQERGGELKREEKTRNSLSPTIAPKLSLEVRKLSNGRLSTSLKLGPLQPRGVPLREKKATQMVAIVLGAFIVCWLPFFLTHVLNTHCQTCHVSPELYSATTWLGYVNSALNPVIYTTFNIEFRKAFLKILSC
#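 Cells expressing the human receptor were seeded at 1500 cells/well, incubated overnight at 37 degrees C in 5% CO2, then exposed to library compounds with dopamine controls for 90 minutes at 37 degrees C before luminescent detection.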
# IL1B secr inh: blocks inflammasome-driven IL-1 beta release; actives 4.7% (n = 360,000); THP-1 LPS/ATP IL-1B secretion, AlphaLISA, 16 h; stronger effect = lower value; activity change, % at 57.5 µM; in the data active means activity change below about -50%; inconclusive means mostly about -30% to -49%; further: on the % scale 0 is the no-effect control and ±100 the full control effect
#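 Secreted IL-1B measured by AlphaLISA bead assay after 16 h compound exposure of THP-1 cells; compounds (final up to 57.5 uM) added 1 h before LPS (250 ng/mL) and ATP (1.25 mM) stimulation; lower signal means less secretion.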
# ClpP mod: qHTS Assay for Activators of ClpP. ATP-dependent Clp protease proteolytic subunit (Bacillus subtilis (strain 168)), P80244. purified B. subtilis ClpP, FRET peptide cleavage, 20 min. Potency, µM (top dose mostly 57.5 µM), without a hit: top-dose activity change, negative = active. actives 1.9% (n = 340,000). AID 651965, 2013; active means well fitted falling curve with a large enough effect; inconclusive means small, poorly fitted or top-dose-only effect; inactive means no such curve, though single readings can be large or run the other way; further: potency means the concentration at half of the fitted maximal effect; the source files actives as falling curves though it sought activators and does not explain the sign; nearly all actives have a fitted effect of over 65% in size
# Target sequence (P80244 whole entry, looked up): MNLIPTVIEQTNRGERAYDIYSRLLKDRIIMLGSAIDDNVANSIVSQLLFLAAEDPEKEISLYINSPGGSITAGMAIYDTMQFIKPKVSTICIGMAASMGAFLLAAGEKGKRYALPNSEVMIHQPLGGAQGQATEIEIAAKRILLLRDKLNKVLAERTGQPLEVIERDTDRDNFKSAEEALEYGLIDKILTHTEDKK
#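 Purified B. subtilis ClpP, 10 microg/mL final in Tris/HCl pH8 with KCl, BSA, glycerol and Tween-20, cleaved an Abz/nitrotyrosine-quenched decapeptide. Fluorescence (ex 320, em 430) was read at 0 and 20 min at room temperature. Delta was normalized to 5.8 microM ADEP and DMSO/no-enzyme controls.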
# D3 ag: activates the human D3 dopamine receptor. P35462. D3R DiscoveRx beta-arrestin cells, luminescence, 90 min. max activation, %. actives 0.58% (n = 410,000). AID 652048; in the data active means max activation above about 30%; further: 0% is about no effect
#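 Agonist mode: compounds and dopamine controls were applied to plated cells for 90 min at 37 degrees C after an overnight attachment at 1500 cells/well. Luminescent read-out followed 30 - 60 minutes at room temperature with DiscoveRx detection reagent.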
# TDP1 cell CPT: DT40-hTDP1 cell growth loss with CPT. Potency, µM (top dose mostly 46.2 µM), inactives show top-dose activity change, negative = growth inhibition, actives largely listed as inhibitors. chicken DT40 Tdp1-/-;hTDP1 cells + 20 nM CPT, ATP luminescence, 48 h. actives 12% (n = 420,000); further: potency means the concentration at half of the fitted maximal effect; on the % scale 0 is the no-effect control and ±100 the full control effect; nearly all actives have a fitted effect of over 55% in size
#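 Chicken DT40 Tdp1-/- cells complemented with human TDP1, 400 cells/well, exposed to compounds plus 20 nM camptothecin for at least 48 h at 37 C; viability read as ATP content by CellTiter-Glo luminescence.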
# TDP1 cell noCPT: qHTS for Inhibitors of human tyrosyl-DNA phosphodiesterase 1 (TDP1): qHTS in cells in absence of CPT; DT40 Tdp1-/- hTDP1 cells, no CPT, ATP luminescence, 48 h; Potency, µM (doses to about 46.2 µM), for inactives: top-dose activity change, negative = growth inhibition, usual class: inhibitors; AID 686978, 2013; actives 15% (n = 420,000); further: potency means the concentration at half of the fitted maximal effect; on the % scale 0 is the no-effect control and ±100 the full control effect; nearly all actives have a fitted effect of over 55% in size
#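 A cellular qHTS used chicken DT40 cells lacking endogenous Tdp1 but carrying stably transfected human TDP1. Compounds were applied without camptothecin, and cell growth kinetics were judged by ATP-dependent luminescence after ≥48 hr.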
# Numbers without * were called inactive; i = inactive; ? = inconclusive; . = no result shown. This is a sample that favours compounds with a hit; in the whole collection about 21% have one here. Unless noted, the call rests on the fitted dose curve; in most records, active means well fitted inhibition curve with a large enough effect; inconclusive means small, poorly fitted or top-dose-only effect; inactive means flat fitted curve, though single readings scatter.
SMILES,D3 antag,IL1B secr inh,ClpP mod,D3 ag,TDP1 cell CPT,TDP1 cell noCPT
COC(=O)c1cc(=O)nc(NN=C2c3ccccc3-c3ccccc32)s1,0.0,0.0,1.6%,-12.0,23.1µM*,?
CC(=O)NC(=S)NNC(=O)C(c1ccccc1)c1ccccc1,19.4,58.5,-1.0%,0.6,13µM*,20.6µM*
O=S(=O)(c1ccccc1C(F)(F)F)N1CCN(c2nc(-c3cccs3)nc3ccccc23)CC1,.,.,4.1%,.,12.6µM*,11.2µM*
CCSc1nnc2c(n1)OC(CC)N(C(C)=O)c1ccccc1-2 (configuration not stated),.,.,-3.0%,-5.6,.,.
COc1cc(OC)c2c(c1)OC(c1ccccc1)CC2=O (configuration not stated),.,.,.,.,4.2%,?
CCCCN(CC)C(=O)CSc1nc2c(sc(=S)n2-c2ccc(OCC)cc2)c(=O)[nH]1,8.2,57.5,1.5%,6.4,-16.3%,2.1%
Cc1onc(-c2ccccc2)c1C(=O)N/N=C/c1cc2c(cc1Br)OCO2,-0.8,-14.0,1.0%,3.0,?,25.9µM*
Cc1nn(Cc2ccc([N+](=O)[O-])cc2)c(=O)n1-c1c(F)cccc1F,-61.1*,17.3,-1.2%,0.5,-12.2%,-20.9%
COc1ccc(-c2cc(C(=O)N/N=C/c3cccnc3)c3cc(C)cc(C)c3n2)cc1,-4.3,i,?,-0.9,18.4µM*,8.2µM*
O=C(CSc1nc(-c2ccccc2)no1)N1CCN(c2ccccc2F)CC1,.,.,0.0%,4.8,-27.9%,-12.6%
C=CCSc1cc(C)nc2c(-c3ccc(Cl)cc3)c(C)nn12,19.9,-5.9,11.2%,38.2*,-29.3%,?
COc1cccc(-c2nnc(SCC(=O)Nc3cc(C)on3)o2)c1,-65.3*,-6.7,-0.7%,-7.8,16.4µM*,?
COc1ccc(NC(=S)NC(=O)/C=C/c2ccco2)cc1,8.9,-1.8,.,0.5,?,?
Cc1c(Cl)cccc1NC(=O)C(C)N(c1ccccc1)S(C)(=O)=O (configuration not stated),.,.,-2.6%,-7.1,-34.8%,?
COc1ccc(CN2CCCN(S(=O)(=O)c3ccc(Br)cc3)CC2)cc1,?,-70.8*,.,-14.5,?,18.4µM*
CCCCc1nc2cc(C(=O)N3CCN(c4cnccn4)CC3)ccc2o1,14.3,-16.6,-17.9%,2.3,-12.4%,0.3%
CCOC(=O)c1ccc(CN(Cc2ccc(F)cc2)S(=O)(=O)c2cc(C(=O)Nc3ccccc3CC)ccc2F)cc1,.,.,0.0%,0.0,?,-13.5%
COc1ccc(Cn2ccnc2SCC(=O)Nc2ccc(C)cc2C)cc1,.,.,0.7%,6.1,-15.3%,-21.4%
COc1ccc(C(C)C)cc1-c1cncc(NC(C)=O)n1,4.2,-95.7*,?,5.4,-26.1%,?
O=C(CN1CCCN(S(=O)(=O)c2ccc(Br)s2)CC1)Nc1ccc(Cl)cc1,-9.4,-75.9*,-2.8%,-27.6,?,?
COc1ccc(C)cc1NC(=O)COC(=O)c1ccc(OCc2ccc(Cl)cc2Cl)c(OC)c1,8.7,0.5,1.4%,0.9,18.4µM*,16.4µM*
Cc1nn(C)cc1CNC(=O)Nc1ccc(Br)cc1Cl,-6.7,35.7,-0.4%,-3.8,-20.4%,-19.4%
O=C1C(Cc2ccccc2)Nc2ncnc(N3CCOCC3)c2N1Cc1ccccc1 (configuration not stated),-29.0,-4.2,-0.4%,-1.1,-14.8%,-16.4%
COc1ccc(CCNC(=O)c2cc(-c3ccccc3O)n[nH]2)cc1OC,-6.1,9.8,0.8%,1.6,-2.3%,11.9%
CCN(c1ncnc2c1cnn2-c1cc(Cl)ccc1C)C1CCCCC1,.,.,-1.2%,-14.7,14.6µM*,14.6µM*
SMILES,D3 antag,IL1B secr inh,ClpP mod,D3 ag,TDP1 cell CPT,TDP1 cell noCPT
Cc1ccc(CCNc2ncnc(Cl)c2N)cc1,-2.7,-21.7,.,5.5,0.461µM*,0.517µM*
CCC1Nc2ncnc(N3CCN(c4ccccc4)CC3)c2N(Cc2ccc(C)cc2)C1=O (configuration not stated),-138.8*,9.6,-4.7%,-61.2,?,?
COC(=O)c1ccccc1NC(=O)COc1ccccc1C(=O)Nc1ccccc1,.,.,-16.3%,.,?,?
C/C(=N\NC(=S)NCc1ccccc1)c1cccc(Br)c1,9.5,-13.8,.,3.9,14.6µM*,20.6µM*
CCOC(=O)N1CCN(C(=O)COC(=O)c2ccc([N+](=O)[O-])cc2Cl)CC1,5.6,25.5,.,4.4,-2.2%,-6.0%
COc1ccc(N(Cc2ccccc2)C(=O)CSc2nnc(Cn3nnc4ccccc43)o2)cc1,-6.2,-2.0,-2.1%,-2.0,25.9µM*,23.1µM*
O=C(NCCCN1CCOCC1)c1ccccc1N1C(=O)[C@@H]2Cc3c([nH]c4ccccc34)C(c3cccc(Cl)c3)N2C1=O (some centres not stated),-7.8,39.0,0.0%,-0.6,9.2µM*,10.3µM*
COc1ccc(-c2nn(-c3ccccc3)cc2/C=N/N=C(N)N)cc1OC,-5.9,?,0.3%,-6.1,23.1µM*,13µM*
O=C(CS(=O)(=O)c1ccc(Cl)cc1)NCc1ccccc1,-12.4,-2.7,-1.0%,-1.5,8.1%,-12.7%
CCCn1c(SCC(=O)N2CCN(CC)CC2)nc2c1c(=O)n(C)c(=O)n2C,-3.0,3.3,.,-8.2,-13.2%,-19.3%
CCCN(CCC)CCCNC(=O)Cn1ncc2c3ccccc3n(Cc3ccc(F)cc3)c2c1=O,.,.,-22.5%,-11.6,18.4µM*,20.6µM*
Cc1ccc(C)c2[nH]c(=O)c(CN(CCN3CCOCC3)Cc3nnnn3CC3CCCO3)cc12 (configuration not stated),-24.0,-2.6,-23.7%,-6.0,-18.0%,-8.5%
COc1ccc(S(=O)(=O)N2CCN(Cc3cccc(Cl)c3)CC2)cc1,?,-14.3,-1.6%,-15.5,?,?
